Experimental data reported in the supplement of paper PMC11732987, “Enantioselective OTUD7B fragment discovery through chemoproteomics screening and high-throughput optimisation” (Communications Chemistry, 2025).

Legend:
Experiment in all cases: log2 ratio of Biotin-Ahx-Ub-VS probe labelling (fragment/DMSO); higher = less target engagement (more negative = stronger competition), active = hit call of the paper (q ≤ 0.05, log2 ratio ≤ -1)
Details in all cases: compound concentration: 200 uM; treatment time: 3 h
ALG13 = target: T1, ALG13 (UniProt Q9NP73)
T1 sequence (whole entry): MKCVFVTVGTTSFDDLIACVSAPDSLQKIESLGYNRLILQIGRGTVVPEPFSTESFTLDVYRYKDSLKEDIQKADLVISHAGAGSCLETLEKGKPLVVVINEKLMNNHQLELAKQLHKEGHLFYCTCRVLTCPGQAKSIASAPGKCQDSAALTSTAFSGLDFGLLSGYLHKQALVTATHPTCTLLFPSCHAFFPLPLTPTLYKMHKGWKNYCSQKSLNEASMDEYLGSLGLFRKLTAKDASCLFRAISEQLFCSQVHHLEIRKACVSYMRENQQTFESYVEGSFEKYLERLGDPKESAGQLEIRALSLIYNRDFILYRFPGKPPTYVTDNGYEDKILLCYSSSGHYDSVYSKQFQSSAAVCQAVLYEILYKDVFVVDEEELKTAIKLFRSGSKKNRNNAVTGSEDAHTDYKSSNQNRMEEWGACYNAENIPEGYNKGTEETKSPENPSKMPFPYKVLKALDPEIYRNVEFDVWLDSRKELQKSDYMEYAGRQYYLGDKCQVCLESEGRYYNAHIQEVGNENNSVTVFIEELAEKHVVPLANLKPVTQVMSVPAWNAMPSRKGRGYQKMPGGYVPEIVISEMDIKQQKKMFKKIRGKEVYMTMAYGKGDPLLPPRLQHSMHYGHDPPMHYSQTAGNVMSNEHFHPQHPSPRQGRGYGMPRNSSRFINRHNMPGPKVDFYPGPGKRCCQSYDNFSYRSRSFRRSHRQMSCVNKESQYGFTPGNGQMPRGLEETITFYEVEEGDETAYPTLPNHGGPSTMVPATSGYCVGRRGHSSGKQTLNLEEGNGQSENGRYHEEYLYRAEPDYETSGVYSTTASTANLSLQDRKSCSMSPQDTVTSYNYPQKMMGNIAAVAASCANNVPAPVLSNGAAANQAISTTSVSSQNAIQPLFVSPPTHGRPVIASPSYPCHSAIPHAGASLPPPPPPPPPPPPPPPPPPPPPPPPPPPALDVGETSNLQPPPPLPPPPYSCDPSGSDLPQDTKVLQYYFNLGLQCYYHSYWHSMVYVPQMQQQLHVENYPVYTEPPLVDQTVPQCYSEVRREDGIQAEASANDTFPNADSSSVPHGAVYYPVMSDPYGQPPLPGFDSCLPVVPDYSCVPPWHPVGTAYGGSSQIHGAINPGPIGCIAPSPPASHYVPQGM
How it was run: (§1)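 Fragment (200 µM) or vehicle was incubated for 3 h with triplicate HEK293T lysate samples of 495 µg, which were then treated with Biotin-Ahx-Ub-VS at 0.5 µM final for 1 h. Labelled DUBs were enriched on NeutrAvidin, digested with LysC and trypsin, and analysed by diaPASEF LC-MS/MS. Values are average log2 fragment/vehicle ratios from an unpaired t-test on global-median-normalised Spectronaut label-free quantities, using proteins with ≥2 unique peptides.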

ATXN3 = ATXN3 (UniProt P54252)
How it was run: as §1

BAP1 = target: T2, BAP1 (UniProt Q92560)
T2 sequence (whole entry): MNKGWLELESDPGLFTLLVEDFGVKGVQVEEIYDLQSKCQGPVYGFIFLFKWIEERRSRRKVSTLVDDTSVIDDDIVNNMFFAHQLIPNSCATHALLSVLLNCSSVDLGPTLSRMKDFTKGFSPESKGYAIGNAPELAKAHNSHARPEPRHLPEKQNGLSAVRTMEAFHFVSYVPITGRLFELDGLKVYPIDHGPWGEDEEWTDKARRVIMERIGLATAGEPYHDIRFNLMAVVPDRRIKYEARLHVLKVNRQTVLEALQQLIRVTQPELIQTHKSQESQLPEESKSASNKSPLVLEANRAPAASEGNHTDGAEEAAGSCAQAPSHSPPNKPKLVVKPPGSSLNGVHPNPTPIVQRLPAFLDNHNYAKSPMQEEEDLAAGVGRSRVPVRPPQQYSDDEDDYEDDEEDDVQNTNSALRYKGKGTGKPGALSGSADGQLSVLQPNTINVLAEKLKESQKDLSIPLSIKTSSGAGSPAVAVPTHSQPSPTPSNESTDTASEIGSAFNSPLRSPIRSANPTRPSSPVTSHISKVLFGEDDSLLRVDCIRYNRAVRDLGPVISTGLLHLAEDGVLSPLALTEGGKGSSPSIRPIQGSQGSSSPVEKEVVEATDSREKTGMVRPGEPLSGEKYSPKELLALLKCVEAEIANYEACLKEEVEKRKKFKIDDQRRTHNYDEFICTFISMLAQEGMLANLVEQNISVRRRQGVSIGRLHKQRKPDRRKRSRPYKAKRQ
How it was run: as §1

EIF3F = EIF3F (UniProt O00303)
How it was run: as §1

EIF3H = EIF3H (UniProt O15372)
How it was run: as §1

FAM105A = target: T3, FAM105A (UniProt Q9NUU6)
T3 sequence (whole entry): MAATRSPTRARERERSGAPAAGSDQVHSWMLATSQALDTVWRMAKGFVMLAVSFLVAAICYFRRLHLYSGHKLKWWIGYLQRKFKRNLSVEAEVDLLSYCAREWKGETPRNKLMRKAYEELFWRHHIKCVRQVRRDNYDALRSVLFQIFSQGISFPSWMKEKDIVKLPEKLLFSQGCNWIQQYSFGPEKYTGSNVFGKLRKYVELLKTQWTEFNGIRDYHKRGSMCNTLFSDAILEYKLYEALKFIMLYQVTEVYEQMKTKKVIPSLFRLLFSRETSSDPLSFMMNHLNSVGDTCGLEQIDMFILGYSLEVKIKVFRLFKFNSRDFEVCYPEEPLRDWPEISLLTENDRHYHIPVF
How it was run: as §1

OTUB1 = OTUB1 (UniProt Q96FW1)
How it was run: as §1

OTUD4 = target: T4, OTUD4 (UniProt Q01804)
T4 sequence (whole entry): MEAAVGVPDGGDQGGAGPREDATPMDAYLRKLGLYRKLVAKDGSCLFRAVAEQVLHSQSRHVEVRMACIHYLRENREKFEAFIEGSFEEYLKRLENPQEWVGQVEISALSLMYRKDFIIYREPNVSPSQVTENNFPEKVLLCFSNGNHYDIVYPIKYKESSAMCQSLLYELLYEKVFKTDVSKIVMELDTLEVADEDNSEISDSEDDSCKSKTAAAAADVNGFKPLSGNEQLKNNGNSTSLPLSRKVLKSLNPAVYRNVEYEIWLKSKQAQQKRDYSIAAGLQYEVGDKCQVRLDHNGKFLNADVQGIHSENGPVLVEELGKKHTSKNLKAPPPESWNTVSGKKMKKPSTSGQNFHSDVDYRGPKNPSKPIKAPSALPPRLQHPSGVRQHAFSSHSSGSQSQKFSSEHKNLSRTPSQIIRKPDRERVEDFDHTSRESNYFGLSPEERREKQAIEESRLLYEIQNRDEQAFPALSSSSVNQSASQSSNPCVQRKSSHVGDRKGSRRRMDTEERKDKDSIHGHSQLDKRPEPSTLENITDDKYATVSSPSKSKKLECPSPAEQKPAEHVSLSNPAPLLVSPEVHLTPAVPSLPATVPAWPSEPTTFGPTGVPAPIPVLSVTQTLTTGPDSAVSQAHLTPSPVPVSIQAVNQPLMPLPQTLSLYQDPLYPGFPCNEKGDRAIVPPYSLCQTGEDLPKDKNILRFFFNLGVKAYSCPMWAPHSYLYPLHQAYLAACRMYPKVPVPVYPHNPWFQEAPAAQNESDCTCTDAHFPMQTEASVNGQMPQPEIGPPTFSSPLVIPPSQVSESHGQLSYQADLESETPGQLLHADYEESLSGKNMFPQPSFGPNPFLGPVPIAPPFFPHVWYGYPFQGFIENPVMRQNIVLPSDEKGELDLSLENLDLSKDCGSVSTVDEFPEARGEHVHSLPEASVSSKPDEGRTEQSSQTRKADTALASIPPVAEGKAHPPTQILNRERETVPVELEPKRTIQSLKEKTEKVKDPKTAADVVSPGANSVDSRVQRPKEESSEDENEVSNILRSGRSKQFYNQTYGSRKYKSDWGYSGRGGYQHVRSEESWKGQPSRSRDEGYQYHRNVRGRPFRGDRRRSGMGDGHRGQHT
How it was run: as §1

OTUD5 = target: T5, OTUD5 (UniProt Q96G74)
T5 sequence (whole entry): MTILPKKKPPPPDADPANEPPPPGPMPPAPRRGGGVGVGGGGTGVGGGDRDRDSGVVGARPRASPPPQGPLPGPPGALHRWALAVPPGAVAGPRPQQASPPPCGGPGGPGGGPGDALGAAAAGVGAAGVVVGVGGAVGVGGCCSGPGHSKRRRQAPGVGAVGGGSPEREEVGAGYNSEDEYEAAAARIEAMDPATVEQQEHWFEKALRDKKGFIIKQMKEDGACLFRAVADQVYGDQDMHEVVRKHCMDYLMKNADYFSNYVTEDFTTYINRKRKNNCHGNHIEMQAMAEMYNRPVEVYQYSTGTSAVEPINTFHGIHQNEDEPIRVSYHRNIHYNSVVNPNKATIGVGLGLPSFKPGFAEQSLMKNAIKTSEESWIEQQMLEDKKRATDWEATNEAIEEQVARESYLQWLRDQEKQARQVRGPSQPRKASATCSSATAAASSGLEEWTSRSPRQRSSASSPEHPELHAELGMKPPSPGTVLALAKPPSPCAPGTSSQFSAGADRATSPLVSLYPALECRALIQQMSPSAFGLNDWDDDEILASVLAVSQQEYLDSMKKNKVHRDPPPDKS
How it was run: as §1

Measured: log2 ratio of Biotin-Ahx-Ub-VS probe labelling

Chain of ATXN3 (P54252 whole entry): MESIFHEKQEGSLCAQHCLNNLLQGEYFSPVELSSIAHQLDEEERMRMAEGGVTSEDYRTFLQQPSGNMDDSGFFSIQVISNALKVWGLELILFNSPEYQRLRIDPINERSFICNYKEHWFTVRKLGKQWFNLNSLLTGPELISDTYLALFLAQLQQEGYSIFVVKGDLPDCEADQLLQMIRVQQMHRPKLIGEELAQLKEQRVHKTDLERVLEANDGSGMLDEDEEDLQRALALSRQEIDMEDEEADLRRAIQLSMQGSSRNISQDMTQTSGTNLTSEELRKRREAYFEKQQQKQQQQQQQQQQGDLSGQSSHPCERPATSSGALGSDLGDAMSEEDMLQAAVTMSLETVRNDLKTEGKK
Chain of EIF3F (O00303 whole entry): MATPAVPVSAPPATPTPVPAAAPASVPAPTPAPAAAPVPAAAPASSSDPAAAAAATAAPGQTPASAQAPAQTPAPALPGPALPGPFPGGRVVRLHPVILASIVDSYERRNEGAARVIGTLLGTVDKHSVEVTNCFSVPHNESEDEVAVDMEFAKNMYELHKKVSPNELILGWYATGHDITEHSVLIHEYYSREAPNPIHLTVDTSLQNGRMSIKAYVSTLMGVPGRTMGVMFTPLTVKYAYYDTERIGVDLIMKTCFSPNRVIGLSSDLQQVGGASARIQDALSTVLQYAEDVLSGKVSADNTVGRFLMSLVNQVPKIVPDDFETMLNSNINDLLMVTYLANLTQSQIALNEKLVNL
Chain of EIF3H (O15372 whole entry): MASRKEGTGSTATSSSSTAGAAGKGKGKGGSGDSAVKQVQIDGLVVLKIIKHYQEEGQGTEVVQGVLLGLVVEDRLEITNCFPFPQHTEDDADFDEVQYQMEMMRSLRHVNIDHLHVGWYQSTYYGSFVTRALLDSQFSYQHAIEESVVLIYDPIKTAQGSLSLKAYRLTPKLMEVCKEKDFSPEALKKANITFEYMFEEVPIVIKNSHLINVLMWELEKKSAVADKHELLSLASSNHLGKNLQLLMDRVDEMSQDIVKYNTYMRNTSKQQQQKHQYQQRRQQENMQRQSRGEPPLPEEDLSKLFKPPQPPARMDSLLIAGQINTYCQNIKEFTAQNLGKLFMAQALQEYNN
Chain of OTUB1 (Q96FW1 whole entry): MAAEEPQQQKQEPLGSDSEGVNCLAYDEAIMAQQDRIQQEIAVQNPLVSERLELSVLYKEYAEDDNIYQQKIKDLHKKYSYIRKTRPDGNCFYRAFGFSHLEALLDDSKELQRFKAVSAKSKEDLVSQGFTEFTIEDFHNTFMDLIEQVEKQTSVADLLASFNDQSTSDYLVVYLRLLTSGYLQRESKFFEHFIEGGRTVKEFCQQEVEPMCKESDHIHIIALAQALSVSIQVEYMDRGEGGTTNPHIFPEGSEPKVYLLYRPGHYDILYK

O=C(CCl)N1CCC(C(=O)N2CCCC2)CC1
inactive: ALG13 0.141 | ATXN3 -0.319 | BAP1 -0.206 | EIF3F -0.123 | EIF3H -0.0247 | FAM105A -0.324 | OTUB1 -0.0283 | OTUD4 0.178 | OTUD5 -0.137
